Screens (PubChem)
ELG1 repair inh – blocks ELG1-dependent DNA repair in HEK293T cells | HEK293T ELG1-luciferase reporter, luminescence, 16 h; DNA damage induced by 5-fluorouridine | 330,000 compounds, 2.3% hits | Potency, µM (series often up to 46.1 µM), hits mostly inhibitors; note: nearly all actives have a fitted effect of over 55% in size
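In this reporter screen, reduction of luminescence relative to DMSO vehicle indicated activity. Compounds and 5-fluorouridine were added together to 2,000 cells per well, incubated for 16 hr at 37 °C, then developed with ONE-Glo.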
DT40 TDP1 no CPT – qHTS for Inhibitors of human tyrosyl-DNA phosphodiesterase 1 (TDP1): qHTS in cells in absence of CPT | DT40 Tdp1-/- hTDP1 cells, no CPT, ATP luminescence, 48 h | Potency, µM (top dose mostly 46.2 µM), most hits filed as inhibitors | 420,000 compounds, 15% hits; note: nearly all actives have a fitted effect of over 55% in size
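A cellular qHTS used chicken DT40 cells lacking endogenous Tdp1 but carrying stably transfected human TDP1. Compounds were applied without camptothecin, and cell growth kinetics were judged by ATP-dependent luminescence after ≥48 hr.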
DT40 TDP1 CPT – DT40-hTDP1 cell growth loss with CPT | chicken DT40 Tdp1-/-;hTDP1 cells + 20 nM CPT, ATP luminescence, 48 h | 420,000 compounds, 12% hits | Potency, µM (titrated, usually from 46.2 µM), most hits filed as inhibitors; note: nearly all actives have a fitted effect of over 55% in size
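Chicken DT40 Tdp1-/- cells stably complemented with human TDP1 were seeded at 400 cells/well in medium containing 20 nM camptothecin, exposed to pin-transferred compounds, and grown at 37 °C for at least 48 hr. Viability was read as ATP luminescence.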
IL-1B inflam inh – inflammasome signaling inhibition, IL-1 beta readout | 360,000 compounds, 4.7% hits | activity change, % at 57.5 µM | THP-1 LPS/ATP IL-1B secretion, AlphaLISA, 16 h; stronger effect = lower value | AID 743279; in the data active = activity change below about -50%; inconclusive = mostly about -30% to -49%
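Secreted IL-1B measured by AlphaLISA bead assay after 16 h compound exposure of THP-1 cells; compounds (final up to 57.5 uM) added 1 h before LPS (250 ng/mL) and ATP (1.25 mM) stimulation; lower signal means less secretion.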
HT1080-NT tox – kills 2HG-producing HT-1080-NT fibrosarcoma cells; HT-1080-NT fibrosarcoma viability, CellTiter-Glo ATP luminescence, 48 h; Potency, µM (top dose mostly 46.1 µM), usual class: cytotoxic; 360,000 compounds, 1.6% hits; AID 686970;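 note: NT is the 2HG producing partner of a matched IDH1 knockdown line; nearly all actives have a fitted effect of over 55% in size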
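Toxicity toward the 2HG-producing NT line was scored as %Activity, normalised to DMSO and no-cell wells, from CellTiter-Glo luminescence after 48 hours' treatment.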
HT1080 IDH1KD tx – kills HT-1080 cells with IDH1 knockdown; 360,000 compounds, 2% hits; Potency, µM (series often up to 46.1 µM), usual class: cytotoxic; HT-1080 IDH1 knockdown viability, ATP luminescence, 48 h; AID 686971
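Viability of IDH1-knockdown HT-1080 fibrosarcoma cells was assessed by CellTiter-Glo after 48 h at 37 °C with titrated compound; concentration-effect curves were classified by fit quality and response size.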
Large screens that a line does not name were inactive. Sampled rows, rich in hits. Any-hit rate of the full collection: about 19%. Unless noted, calls come from the whole dose curve; as a rule, active = well fitted curve in the direction sought with a large enough effect; inconclusive = small, poorly fitted or top-dose-only effect, or another doubt; inactive = no such curve, though single readings can be large; an effect the other way counts as inactive or inconclusive.

CNc1nnc(SCC(=O)N2c3ccccc3NC(=O)CC2C)s1 (stereo not drawn)	ELG1 repair inh inconclusive
COc1ccccc1NC(=O)C1=C(C)Nc2nc(SC)nn2C1c1ccccc1Cl (stereo not drawn)	DT40 TDP1 no CPT inconclusive (no result: ELG1 repair inh, IL-1B inflam inh, HT1080-NT tox, HT1080 IDH1KD tx)
COCCCN1CC(=O)N2Cc3[nH]c4ccccc4c3C[C@H]2C1=O	none
CCc1ccccc1N(C(=O)c1snc(C(N)=O)c1N)C(C(=O)NCC1CCCO1)c1ccc(N(C)C)cc1 (stereo not drawn)	DT40 TDP1 no CPT inconclusive, DT40 TDP1 CPT inconclusive
O=C(CCNc1ccc(Cl)cc1)c1cccs1	ELG1 repair inh inconclusive, DT40 TDP1 no CPT 15µM, DT40 TDP1 CPT 26µM, IL-1B inflam inh inconclusive
Cc1nn(-c2ccccc2)c(N2CCCC2)c1/C=N/Nc1ccc(S(=O)(=O)Nc2ccccc2)cc1[N+](=O)[O-]	DT40 TDP1 no CPT 7.31µM, DT40 TDP1 CPT 5.8µM
C#CC[N+]1(CC#Cc2ccc(C)cc2)CCCCC1	DT40 TDP1 no CPT 3.26µM, DT40 TDP1 CPT 2.31µM, HT1080-NT tox inconclusive
O=C(Nc1nc2ccccc2n1CCN1CCOCC1)c1ccc(Cn2cc([N+](=O)[O-])cn2)o1	ELG1 repair inh inconclusive, DT40 TDP1 CPT 16µM
CC1(Cc2ccc3c(c2)OCO3)C(=O)Nc2ccc(-c3cccc(C(F)(F)F)c3)cc21 (stereo not drawn)	DT40 TDP1 no CPT 21µM, DT40 TDP1 CPT 23µM, IL-1B inflam inh inconclusive, HT1080-NT tox inconclusive, HT1080 IDH1KD tx inconclusive (no result: ELG1 repair inh)
COc1ccc(NC(=O)c2sc(=O)n(Cc3ccc(F)c(Cl)c3)c2C)cc1OC	DT40 TDP1 no CPT 10.3µM, DT40 TDP1 CPT 23.1µM, HT1080 IDH1KD tx inconclusive (no result: ELG1 repair inh)
COc1ccc(S(=O)(=O)n2nc(C)c(S(=O)(=O)N3CCCCC3)c2C)cc1	none (no result: ELG1 repair inh, IL-1B inflam inh, HT1080-NT tox, HT1080 IDH1KD tx)
Cc1ccc(C)c(N2CCN(C(=O)c3c4c(nc5ccccc35)C(=O)N(C3CCCCC3)C4)CC2)c1	DT40 TDP1 no CPT 18µM, DT40 TDP1 CPT 16µM (no result: ELG1 repair inh, IL-1B inflam inh, HT1080-NT tox, HT1080 IDH1KD tx)
COc1cccc(CC(NC(C)=O)C(=O)NC2CCN(C(=O)c3ccc(Cl)cc3)CC2)c1 (stereo not drawn)	DT40 TDP1 no CPT 5.8µM
NS(=O)(=O)c1ccc(Sc2nc3ccccc3s2)c([N+](=O)[O-])c1	DT40 TDP1 no CPT 10.3µM, DT40 TDP1 CPT 9.2µM, IL-1B inflam inh -99.2, HT1080-NT tox inconclusive, HT1080 IDH1KD tx 7.31µM
COc1cccc(C(=O)Nc2ccc3nc(SCc4ccc(C)cc4)sc3c2)c1	DT40 TDP1 no CPT 16µM, DT40 TDP1 CPT 16µM (no result: ELG1 repair inh, IL-1B inflam inh, HT1080-NT tox, HT1080 IDH1KD tx)
O=C(C1CCN(Cc2nc(Cc3cccc(F)c3)no2)CC1)N1CCOCC1	none
COCCNc1nc(NCc2cccc(OC)c2OC)c2sccc2n1	DT40 TDP1 no CPT 11.6µM, DT40 TDP1 CPT inconclusive, HT1080-NT tox inconclusive (no result: ELG1 repair inh)
CC(C)C1Cc2[nH]c(=S)[nH]c(=O)c2C(c2ccc(F)cc2)O1 (stereo not drawn)	none (no result: ELG1 repair inh)
Cc1cc(O)c(NC(=S)NC(=O)c2ccc(-c3ccc(Cl)cc3)o2)cc1C	DT40 TDP1 no CPT 20.6µM, DT40 TDP1 CPT inconclusive, HT1080-NT tox inconclusive, HT1080 IDH1KD tx inconclusive
O=C(NCCn1cc(SCc2ccc(Br)cc2)c2ccccc21)c1cccs1	DT40 TDP1 no CPT 23µM, DT40 TDP1 CPT 23µM (no result: ELG1 repair inh, IL-1B inflam inh, HT1080-NT tox, HT1080 IDH1KD tx)
O=C(Nc1nc2ccccc2n1CCN1CCOCC1)c1ccc(COc2ccccc2Br)o1	ELG1 repair inh 21µM, DT40 TDP1 no CPT inconclusive, DT40 TDP1 CPT inconclusive, IL-1B inflam inh -95, HT1080 IDH1KD tx inconclusive
Cc1cc(O)c(C)c(O)c1C(=O)O	none (no result: ELG1 repair inh, IL-1B inflam inh, HT1080-NT tox, HT1080 IDH1KD tx)
O=C(CNC(=O)c1ccc(Cl)cc1)OCc1cc(=O)n2nc(C3CCCCC3)sc2n1	none (no result: ELG1 repair inh, IL-1B inflam inh, HT1080-NT tox, HT1080 IDH1KD tx)
COc1ccc(OC)c(Nc2nc(NCCCN(C)C)nc(N)c2[N+](=O)[O-])c1	DT40 TDP1 no CPT 4.61µM, DT40 TDP1 CPT 4.61µM, IL-1B inflam inh -98.7, HT1080 IDH1KD tx 16.4µM
COCC(C)NC(=O)c1cc(S(=O)(=O)N2CCCCC2)ccc1N1CCOCC1 (stereo not drawn)	none
